Hit rate of the full screen: of about 17,000 compounds, about 35 (0.2%) were called active.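 Rule for the calls: active = compounds whose four printed spots each show fluorescence over background unusually high for their array block, chance value under 7%; inactive = the rest.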 Many of the other results were omitted from the sample, so actives are more common in it than they were.
The molecules below were run against Signal transducer and activator of transcription 3 (Homo sapiens) (UniProt P40763) (assay: STAT3 binders, primary screen, biochemical, small molecule microarray, single point, set 2 (AID 624138)). Conditions: His-STAT3 binding, anti-His fluorescence.
Chain of Signal transducer and activator of transcription 3 (Homo sapiens) (P40763 whole entry, looked up): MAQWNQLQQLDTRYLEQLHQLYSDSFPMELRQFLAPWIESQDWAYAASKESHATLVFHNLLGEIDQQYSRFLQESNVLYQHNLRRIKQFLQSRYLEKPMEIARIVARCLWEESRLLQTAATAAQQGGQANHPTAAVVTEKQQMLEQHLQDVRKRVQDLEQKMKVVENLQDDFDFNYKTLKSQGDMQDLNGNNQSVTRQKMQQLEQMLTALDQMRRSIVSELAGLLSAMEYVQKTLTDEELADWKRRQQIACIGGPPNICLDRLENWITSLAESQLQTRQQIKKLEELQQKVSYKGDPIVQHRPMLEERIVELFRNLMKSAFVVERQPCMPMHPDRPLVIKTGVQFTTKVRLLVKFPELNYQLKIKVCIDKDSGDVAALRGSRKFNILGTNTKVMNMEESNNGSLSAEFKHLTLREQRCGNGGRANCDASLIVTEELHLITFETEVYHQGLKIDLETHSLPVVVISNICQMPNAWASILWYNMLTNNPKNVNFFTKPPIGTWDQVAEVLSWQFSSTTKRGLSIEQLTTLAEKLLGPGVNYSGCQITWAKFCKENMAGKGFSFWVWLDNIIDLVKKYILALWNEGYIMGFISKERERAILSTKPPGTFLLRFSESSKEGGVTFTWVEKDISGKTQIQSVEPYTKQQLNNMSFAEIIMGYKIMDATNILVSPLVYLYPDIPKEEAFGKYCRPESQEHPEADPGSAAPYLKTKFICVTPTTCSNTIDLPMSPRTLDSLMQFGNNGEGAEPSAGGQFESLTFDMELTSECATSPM

SMILES | outcome
O=C(C1=C[C@H](C2CC2)C[C@H](OCc2ccc(CO)cc2)O1)N1CCN(Cc2ccccc2)CC1 | inactive
COC(=O)CCCCCCC(=O)Nc1ccc(C2OC(CSc3nc(-c4ccccc4)c(-c4ccccc4)o3)CC(c3ccc([N+](=O)[O-])cc3)O2)cc1 (stereo unspecified) | inactive
CO[C@H]1C(=O)c2c(O)c(CC=C(C)C)c(O)c(CC=C(C)C)c2O[C@@H]1c1ccc(O)cc1 | inactive
C[C@@H]1CN([C@H](C)CO)C(=O)c2cccc(NC(=O)Nc3cccc4ccccc34)c2O[C@@H]1CN(C)C(=O)Nc1cccc2ccccc12 | inactive
C[C@H](CO)N1C[C@H](C)[C@@H](CN(C)Cc2ccncc2)Oc2ccc(NC(=O)Nc3ccccc3)cc2C1=O | inactive
O=C(NCc1ccccc1)C1=C[C@@H](C2CCCCC2)C[C@@H](OCc2ccc(CO)cc2)O1 | active
COc1ccc(CCNc2nc(C)cc(C)n2)cc1OC | inactive
OC[C@H]1O[C@@H](OCc2ccccc2)[C@H](O[C@@H]2OC[C@](O)(CO)[C@H]2O)[C@@H](O)[C@@H]1O | inactive
CC(C)NC(=O)Nc1ccc2c(c1)CC(=O)N([C@@H](C)CO)C[C@@H](C)[C@H](CN(C)Cc1ccc(C(F)(F)F)cc1)O2 | inactive
C=CCn1c(SCc2nc3ccccc3[nH]2)nnc1-c1ccccc1 | inactive
OC(CCCN1CCN(c2ncc(F)cn2)CC1)c1ccc(F)cc1 (stereo unspecified) | inactive
COc1ccc(NC(=S)NCc2cc(C)n(C)n2)cc1OC | inactive
COc1ccc(-c2oc3cc(OC)ccc3c2C(=O)c2ccc(C#N)cc2)cc1 | inactive
C[C@@H]1CN([C@@H](C)CO)C(=O)CCCn2cc(nn2)CO[C@H]1CN(C)Cc1cccc2c1OCCCO2 | inactive
COc1ccc(CN(C)C[C@H]2Oc3c(NC(=O)c4ccncc4)cccc3C(=O)N([C@H](C)CO)C[C@@H]2C)cc1 | inactive
C[C@@H]1CCCCO[C@H](CN(C)C(=O)Nc2ccc3c(c2)OCO3)[C@@H](C)CN([C@@H](C)CO)C(=O)c2cc(NC(=O)CCC(F)(F)F)ccc2O1 | inactive
CCc1cc2c(=O)n(-c3ccccc3)c(SCC(=O)O)nc2s1 | inactive
C[C@@H]1CCCCO[C@H](CN(C)C(=O)Nc2ccccc2)[C@H](C)CN([C@H](C)CO)C(=O)c2cc(N(C)C)ccc2O1 | inactive
CC1(C)CC[C@]2(C(=O)O[C@@H]3O[C@H](CO)[C@@H](O)[C@H](O)[C@H]3O)CC[C@]3(C)C(=CCC4[C@@]5(C)CC[C@H](O[C@@H]6O[C@H](C(=O)O)[C@@H](O[C@@H]7OC[C@H](O)[C@H](O)[C@H]7O)[C@H](O)[C@H]6O)C(C)(C)C5CC[C@]43C)C2C1 (stereo partly specified) | inactive
COc1ccc(C#Cc2ccc3c(c2)[C@]2(C(=O)N3)[C@H](c3ccccc3OCCO)N3[C@H](c4ccccc4)[C@H](c4ccccc4)OC(=O)[C@H]3[C@@H]2C(=O)N2CCCCCCC2)cc1 | inactive
C[C@H]1CN([C@@H](C)CO)C(=O)c2cc(NS(=O)(=O)c3cn(C)cn3)ccc2O[C@H]1CN(C)CC1CCCCC1 | inactive

— PubChem BioAssay AID624138 (Broad Institute, 2012)
